Data taken from a collection of fitness landscapes (doi:10.1126/science.1257360).
Over roughly 140,000 sequences, “enrichment ratio after two sorts for PhoP signalling” has its median near 0; the highest 2% begin near 11. The entries come from a sample that favours the highest values as a whole.

B1: PhoQ; a variant is named by its letters at X, in order, P23837 (parent)
chain: MKKLLRLFFPLSLRVRFLLATAAVVLVLSLAYGMVALIGYSVSFDKTTFRLLRGESNLFYTLAKWENNKLHVELPENIDKQSPTMTLIYDENGQLLWAQRDVPWLMKMIQPDWLKSNGFHEIEADVNDTSLLLSGDHSIQQQLQEVREDDDDAEMTHSVAVNVYPATSRMPKLTIVVVDTIPVELKSSYMVWSWFIYVLSANLLLVIPLLWVAAWWSLRPIEALAKEVRELEEHNRELLNPATTRELTSLVRNLNRLLKSERERYDKYRTTLTDLTHSLKTPLXXLQXXLRSLRSEKMSVSDAEPVMLEQISRISQQIGYYLHRASMRGGTLLSRELHPVAPLLDNLTSALNKVYQRKGVNISLDISPEISFVGEQNDFVEVMGNVLDNACKYCLEFVEISARQTDEHLYIVVEDDGPGIPLSKREVIFDRGQRVDTLRPGQGVGLAVAREITEQYEGKIVAGESMLGGARMEVIFGRQHSAPKDE

Variants of: B1
Assay: enrichment ratio after two sorts for PhoP signalling (ratio (wild type AVST 3.29)); higher = more functional
Conditions: with PhoP (E. coli)

Row | Variant | enrichment ratio
1 | RPHF | ≤ 0.25
2 | SIYY | ≤ 0.25
3 | TIAT | 10.2
4 | NMAI | ≤ 0.25
5 | KYAI | ≤ 0.25
6 | AKAI | 5.1
7 | WIAI | ≤ 0.25
8 | TIYY | ≤ 0.25
9 | AMAI | 14.3
10 | TIAI | 11.7
11 | KMAI | ≤ 0.25
12 | AIAI | 12.7
13 | SIAI | 11.6
14 | VKNM | ≤ 0.25
15 | NFFL | ≤ 0.25
16 | GWNK | ≤ 0.25
17 | RLRM | ≤ 0.25
18 | RGTH | ≤ 0.25
19 | YTEG | ≤ 0.25
20 | YVMY | ≤ 0.25
21 | DNCH | ≤ 0.25
22 | GTCF | 1.25
23 | MCSA | ≤ 0.25
24 | FSEL | ≤ 0.25
25 | GNAI | 7.21

Row | Variant | enrichment ratio
26 | ANCS | 2.95
27 | ANAI | 30.1
28 | EQHH | ≤ 0.25
29 | FSLL | 13.5
30 | QPLL | ≤ 0.25
31 | MSLT | 4.06
32 | FCLL | 10.7
33 | NSLL | 3.55
34 | KSLL | ≤ 0.25
35 | MSLL | 13.3
36 | FQLL | 5.35
37 | TSLL | 14
38 | YSLL | 11.4
39 | QFLL | ≤ 0.25
40 | NRLL | ≤ 0.25
41 | TRIL | 5.95
42 | WDTG | ≤ 0.25
43 | RKRR | ≤ 0.25
44 | VQAF | ≤ 0.25
45 | TDFE | ≤ 0.25
46 | NRKC | ≤ 0.25
47 | KMVF | ≤ 0.25
48 | SSLL | 19.9
49 | SILL | 1.4
50 | SYLL | 0.392

Row | Variant | enrichment ratio
51 | YTGV | ≤ 0.25
52 | QEGV | ≤ 0.25
53 | STGV | 13.4
54 | SEGV | 11.7
55 | KCGV | ≤ 0.25
56 | KYGV | ≤ 0.25
57 | SRGV | ≤ 0.25
58 | TMGV | 12.1
59 | TMHV | 0.946
60 | FHNP | ≤ 0.25
61 | WDYS | ≤ 0.25
62 | LVGT | ≤ 0.25
63 | RDTF | ≤ 0.25
64 | VQAH | ≤ 0.25
65 | PCAG | ≤ 0.25
66 | LCRQ | ≤ 0.25
67 | YPYC | ≤ 0.25
68 | TLKH | ≤ 0.25
69 | THQH | 23.5
70 | TLQH | 21.1
71 | SHQH | ≤ 0.25
72 | KSQH | ≤ 0.25
73 | NHQH | ≤ 0.25
74 | RRNN | ≤ 0.25
75 | TVNT | 8.93

Row | Variant | enrichment ratio
76 | AHNM | 5.49
77 | NMYM | ≤ 0.25
78 | TQPV | ≤ 0.25
79 | MGAN | 12.6
80 | TGAN | 2.47
81 | MGLT | 5.67
82 | MGWN | 18.9
83 | MKAQ | ≤ 0.25
84 | MGKR | ≤ 0.25
85 | MGNT | ≤ 0.25
86 | MGAT | 18.8
87 | MGDN | ≤ 0.25
88 | MGAQ | 18.9
89 | QRAQ | ≤ 0.25
90 | MGNL | ≤ 0.25
91 | REVQ | ≤ 0.25
92 | RQWC | ≤ 0.25
93 | SLFD | ≤ 0.25
94 | VERW | ≤ 0.25
95 | LTMP | ≤ 0.25
96 | VRTD | ≤ 0.25
97 | TDMT | 10.8
98 | QVFF | ≤ 0.25
99 | MTFN | 16.9
100 | MGAI | 16.1

Row | Variant | enrichment ratio
101 | MGAG | 1.81
102 | MIFN | 11
103 | YTFN | ≤ 0.25
104 | MGFN | 11.6
105 | MGCS | 6.13
106 | TGFN | ≤ 0.25
107 | MKFN | ≤ 0.25
108 | QLDR | ≤ 0.25
109 | GINV | ≤ 0.25
110 | SIAD | 7.06
111 | YITI | ≤ 0.25
112 | YTPA | ≤ 0.25
113 | PENS | ≤ 0.25
114 | SNDM | ≤ 0.25
115 | YEES | ≤ 0.25
116 | FTCC | ≤ 0.25
117 | FTCQ | 7.15
118 | YECC | 56.2
119 | FTCV | 0.528
120 | YECV | 22.8
121 | YECI | 0.32
122 | YECS | 14.8
123 | YECK | ≤ 0.25
124 | YEQP | ≤ 0.25
125 | YECQ | 30.7

Row | Variant | enrichment ratio
126 | YECH | 6.45
127 | PGAC | ≤ 0.25
128 | FIVG | ≤ 0.25
129 | QDLS | ≤ 0.25
130 | KSLG | ≤ 0.25
131 | PSLG | ≤ 0.25
132 | TSLG | 14.5
133 | SRLG | ≤ 0.25
134 | SSLG | 16.1
135 | SILG | 8.57
136 | YYHP | ≤ 0.25
137 | DLTQ | ≤ 0.25
138 | ANPT | ≤ 0.25
139 | VAMM | 12.8
140 | IGWM | ≤ 0.25
141 | IQMM | ≤ 0.25
142 | IGGM | ≤ 0.25
143 | TAMM | 2.2
144 | IGMM | 18.5
145 | IPMM | ≤ 0.25
146 | VLMM | ≤ 0.25
147 | ITMM | 17.7
148 | VHMM | ≤ 0.25
149 | HIMM | ≤ 0.25
150 | GAMM | 14.4

Row | Variant | enrichment ratio
151 | MRMA | ≤ 0.25
152 | HQRH | ≤ 0.25
153 | GEDN | ≤ 0.25
154 | YNEG | ≤ 0.25
155 | KEMR | ≤ 0.25
156 | WIRK | ≤ 0.25
157 | EEFA | ≤ 0.25
158 | YYMT | ≤ 0.25
159 | TQCW | 0.964
160 | PSYG | ≤ 0.25
161 | EPIL | ≤ 0.25
162 | IAMM | 13.5
163 | ISMM | 5.78
164 | LAMM | 14.3
165 | KAMM | ≤ 0.25
166 | LLMM | ≤ 0.25
167 | LTMM | 2.28
168 | MTSV | 0.634
169 | QRSV | ≤ 0.25
170 | MDSV | ≤ 0.25
171 | QESV | 29.9
172 | QPSV | ≤ 0.25
173 | MESV | 24.5
174 | NESV | ≤ 0.25
175 | AHSV | ≤ 0.25

Row | Variant | enrichment ratio
176 | AESV | 14.8
177 | MKSV | ≤ 0.25
178 | IESV | ≤ 0.25
179 | ARSV | ≤ 0.25
180 | TESV | 26.1
181 | IVVM | ≤ 0.25
182 | GAFT | ≤ 0.25
183 | TQPA | ≤ 0.25
184 | WQTI | ≤ 0.25
185 | MSAY | 7.95
186 | NSEQ | ≤ 0.25
187 | TQMY | 12.5
188 | TQME | 17.2
189 | WQME | ≤ 0.25
190 | NQMY | ≤ 0.25
191 | FQMY | ≤ 0.25
192 | IQME | ≤ 0.25
193 | KHFI | ≤ 0.25
194 | MHHY | ≤ 0.25
195 | RLFV | ≤ 0.25
196 | ALVF | 0.451
197 | ACVF | 11.9
198 | AWVF | ≤ 0.25
199 | ATVF | 16.1
200 | ACHF | ≤ 0.25

Row | Variant | enrichment ratio
201 | YTVF | 0.29
202 | LWTN | ≤ 0.25
203 | FKQC | ≤ 0.25
204 | IVWE | ≤ 0.25
205 | GERC | ≤ 0.25
206 | GEIY | 23
207 | GNIS | 5.86
208 | GEIS | 20.8
209 | GEIC | 45.3
210 | GEFC | ≤ 0.25
211 | GGIY | 2.45
212 | GNIY | ≤ 0.25
213 | GEIV | 8.51
214 | IKLA | ≤ 0.25
215 | LNNT | ≤ 0.25
216 | FNGW | ≤ 0.25
217 | YVPF | ≤ 0.25
218 | LTCT | ≤ 0.25
219 | FKRE | ≤ 0.25
220 | TTCA | 9.39
221 | LPWS | ≤ 0.25
222 | GDTH | ≤ 0.25
223 | LVNA | ≤ 0.25
224 | HQNP | ≤ 0.25
225 | AKMT | 52.1

Row | Variant | enrichment ratio
226 | NQMT | ≤ 0.25
227 | AQMT | 23.8
228 | AIAT | 19.3
229 | KKAT | ≤ 0.25
230 | ANKA | ≤ 0.25
231 | ANKK | ≤ 0.25
232 | ANMT | 12.2
233 | AKAT | 3.68
234 | AQMI | ≤ 0.25
235 | MEMT | ≤ 0.25
236 | TKMT | 6.64
237 | FGIN | ≤ 0.25
238 | RFYE | ≤ 0.25
239 | FYWY | ≤ 0.25
240 | ITNK | ≤ 0.25
241 | QYEG | ≤ 0.25
242 | HPNG | ≤ 0.25
243 | WHVS | ≤ 0.25
244 | TMMI | 0.351
245 | WHFQ | 1.98
246 | DQQP | ≤ 0.25
247 | FHPL | ≤ 0.25
248 | LVAW | 0.304
249 | AIMT | 22.8
250 | KKAR | ≤ 0.25

Row | Variant | enrichment ratio
251 | AKAR | ≤ 0.25
252 | VHMT | ≤ 0.25
253 | ATMT | ≤ 0.25
254 | AIAR | 19.7
255 | SVWQ | ≤ 0.25
256 | KVQS | ≤ 0.25
257 | MTFM | 17.1
258 | MKFM | ≤ 0.25
259 | NAFM | ≤ 0.25
260 | KAFM | ≤ 0.25
261 | GTFM | ≤ 0.25
262 | YTFM | ≤ 0.25
263 | MAFM | 14.7
264 | MIFM | 15.8
265 | MIGM | 2.52
266 | DKSF | ≤ 0.25
267 | TGQA | 3.89
268 | FELW | ≤ 0.25
269 | SMGH | 1.91
270 | SMMH | 15.6
271 | SMWH | ≤ 0.25
272 | SMKH | ≤ 0.25
273 | SMIV | ≤ 0.25
274 | SMMN | 19.5
275 | SMPV | ≤ 0.25

Row | Variant | enrichment ratio
276 | SMQH | 14.9
277 | SMNL | 2.56
278 | SMMV | 17.9
279 | SMQN | ≤ 0.25
280 | SMTH | 4.57
281 | NSPY | ≤ 0.25
282 | PHRW | ≤ 0.25
283 | NLYI | ≤ 0.25
284 | HIPQ | ≤ 0.25
285 | SEHH | ≤ 0.25
286 | NIQH | ≤ 0.25
287 | NTWT | ≤ 0.25
288 | PEAN | ≤ 0.25
289 | VIAY | ≤ 0.25
290 | PFVI | ≤ 0.25
291 | GNDM | ≤ 0.25
292 | GENQ | ≤ 0.25
293 | DMMC | ≤ 0.25
294 | SMFC | ≤ 0.25
295 | SMMW | ≤ 0.25
296 | SMMC | 16.1
297 | SMMI | 5.18
298 | SMMS | 14.6
299 | DVQM | ≤ 0.25
300 | PNYR | ≤ 0.25

Row | Variant | enrichment ratio
301 | AGHK | ≤ 0.25
302 | HLLG | ≤ 0.25
303 | KDLI | ≤ 0.25
304 | ADLT | 11.3
305 | AILI | 1.77
306 | AILT | 6.15
307 | AHLI | 4.17
308 | FDLI | ≤ 0.25
309 | TDLI | 16.1
310 | AALI | 11.9
311 | APLI | 0.336
312 | AADK | ≤ 0.25
313 | ADLI | 16.8
314 | ADLA | 0.619
